# Results filed as inconclusive are left out. Unmarked numbers belong to inactive results. Active and inactive are the calls of the source. Calls follow the shape of the dose curve; as a rule, active = well fitted curve in the direction sought with a large enough effect; inconclusive = small, poorly fitted or top-dose-only effect, or another doubt; inactive = no such curve, though single readings can be large; an effect the other way counts as inactive or inconclusive.
# Legend:
# [1] = Quantitative High-Throughput drug screen in 47 multiple myeloma cell lines against the NCATS MIPE library collection: KMS20_JCRB cell viability assay (AID 1918973); also: nearly all actives have a fitted effect of over 45% in size
# In short: (§1)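 qHTS of the MIPE 4.0 collection: 500 myeloma cells/well, 48 h drug exposure at 37C in 5% CO2, then CellTiter-Glo for 5 min at room temperature before luminescence reading.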
# [2] = Quantitative High-Throughput drug screen in 47 multiple myeloma cell lines against the NCATS MIPE library collection: KMS26_JCRB cell viability assay (AID 1918975); also: nearly all actives have a fitted effect of over 45% in size
# In short: as §1
# [3] = Quantitative High-Throughput drug screen in 47 multiple myeloma cell lines against the NCATS MIPE library collection: MOLP8_DSMZ cell viability assay (AID 1918977); also: nearly all actives have a fitted effect of over 45% in size
# In short: (§2)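 qHTS format: cells plated (500/well), pin-dosed with MIPE 4.0 compounds, kept 48 h at 37 °C. Readout was CellTiter-Glo luminescence, median RLU.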
# [4] = Quantitative High-Throughput drug screen in 47 multiple myeloma cell lines against the NCATS MIPE library collection: NCIH929_DSMZ cell viability assay (AID 1918978); also: nearly all actives have a fitted effect of over 35% in size
# In short: as §2
# [5] = Quantitative High-Throughput drug screen in 47 multiple myeloma cell lines against the NCATS MIPE library collection: OCIMY1_PLB cell viability assay (AID 1918979); also: nearly all actives have a fitted effect of over 35% in size;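 as to viability: 100% = DMSO-only wells and 0% = cell-free media-only wells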
# In short: as §2
# [6] = Quantitative High-Throughput drug screen in 47 multiple myeloma cell lines against the NCATS MIPE library collection: MM1S_ATCC cell viability assay (AID 1918980); also: nearly all actives have a fitted effect of over 45% in size
# In short: as §2
# [7] = Quantitative High-Throughput drug screen in 47 multiple myeloma cell lines against the NCATS MIPE library collection: MM1R_ATCC cell viability assay (AID 1918981); also: nearly all actives have a fitted effect of over 35% in size
# In short: as §2
# [8] = Quantitative High-Throughput drug screen in 47 multiple myeloma cell lines against the NCATS MIPE library collection: KMS28PE_JCRB cell viability assay (AID 1918983); also: nearly all actives have a fitted effect of over 35% in size
# In short: as §2
# [9] = Quantitative High-Throughput drug screen in 47 multiple myeloma cell lines against the NCATS MIPE library collection: KMS34_JCRB cell viability assay (AID 1918985); also: nearly all actives have a fitted effect of over 40% in size
# In short: as §2
# [10] = Quantitative High-Throughput drug screen in 47 multiple myeloma cell lines against the NCATS MIPE library collection: OCIMY5_PLB cell viability assay (AID 1918988); also: nearly all actives have a fitted effect of over 65% in size
# In short: as §2
# [11] = Quantitative High-Throughput drug screen in 47 multiple myeloma cell lines against the NCATS MIPE library collection: OPM1_PLB cell viability assay (AID 1918989); also: nearly all actives have a fitted effect of over 40% in size
# In short: as §2
# [12] = Quantitative High-Throughput drug screen in 47 multiple myeloma cell lines against the NCATS MIPE library collection: SKMM1_PLB cell viability assay (AID 1919863); settings: SKMM1 myeloma viability, CellTiter-Glo ATP, 48 h; viability: hits give low values; also: nearly all actives have a fitted effect of over 35% in size
# In short: as §2
# [13] = Quantitative High-Throughput drug screen in 47 multiple myeloma cell lines against the NCATS MIPE library collection: U266_ATCC cell viability assay (AID 1919864); also: nearly all actives have a fitted effect of over 35% in size
# In short: as §2
# [14] = Quantitative High-Throughput drug screen in 47 multiple myeloma cell lines against the NCATS MIPE library collection: XG6_PLB cell viability assay (AID 1919865); also: nearly all actives have a fitted effect of over 40% in size
# In short: as §2
# [15] = Quantitative High-Throughput drug screen in 47 multiple myeloma cell lines against the NCATS MIPE library collection: XG1_PLB cell viability assay (AID 1919866); also: nearly all actives have a fitted effect of over 35% in size
# In short: as §2
# [16] = Quantitative High-Throughput drug screen in 47 multiple myeloma cell lines against the NCATS MIPE library collection: OCIMY7_PLB cell viability assay (AID 1918987); also: nearly all actives have a fitted effect of over 65% in size
# In short: as §2
# [17] = Quantitative High-Throughput drug screen in 47 multiple myeloma cell lines against the NCATS MIPE library collection: KMS21BM_JCRB cell viability assay (AID 1918974); settings: ATP luminescence, 48 h; viability: at 45.8 µM (top of the series) unless noted
# In short: as §1
# [18] = Quantitative High-Throughput drug screen in 47 multiple myeloma cell lines against the NCATS MIPE library collection: LP1_DSMZ cell viability assay (AID 1918982); also: nearly all actives have a fitted effect of over 35% in size
# In short: as §2
# [19] = Quantitative High-Throughput drug screen in 47 multiple myeloma cell lines against the NCATS MIPE library collection: L363_DSMZ cell viability assay (AID 1918984); also: nearly all actives have a fitted effect of over 40% in size
# In short: as §2
# [20] = Quantitative High-Throughput drug screen in 47 multiple myeloma cell lines against the NCATS MIPE library collection: MMM1_PLB cell viability assay (AID 1918976); also: nearly all actives have a fitted effect of over 35% in size
# In short: as §2
# Potency is read from the fitted curve at half-maximal effect.
compound,measurement,setting,value
CC#C[C@]1(O)CC[C@H]2[C@@H]3CCC4=CC(=O)CCC4=C3[C@@H](c3ccc(N(C)C)cc3)C[C@@]21C,Potency,[1],0.743 µM (active)
same,Potency,[2],4.18 µM (active)
same,Potency,[3],2.35 µM (active)
same,Potency,[4],0.418 µM (active)
same,Potency,[5],3.72 µM (active)
same,Potency,[6],0.187 µM (active)
same,Potency,[7],0.743 µM (active)
same,Potency,[8],1.32 µM (active)
same,Potency,[9],1.32 µM (active)
same,Potency,[10],0.833 µM (active)
same,Potency,[11],1.48 µM (active)
same,Potency,[12],4.18 µM (active)
same,Potency,[13],0.662 µM (active)
same,Potency,[14],0.264 µM (active)
same,Potency,[15],0.743 µM (active)
CC(C)C(=O)Nc1ccc([N+](=O)[O-])c(C(F)(F)F)c1,Potency,[1],7.43 µM (active)
same,Potency,[2],8.33 µM (active)
same,Potency,[4],1.87 µM (active)
same,Potency,[6],1.66 µM (active)
same,Potency,[7],3.72 µM (active)
same,Potency,[9],inactive
same,Potency,[16],2.96 µM (active)
same,Potency,[10],1.48 µM (active)
same,Potency,[11],8.33 µM (active)
same,Potency,[13],4.69 µM (active)
same,Potency,[14],1.05 µM (active)
same,Potency,[15],1.87 µM (active)
OCCN1CCN(CCCN2c3ccccc3Sc3ccc(C(F)(F)F)cc32)CC1,Potency,[1],16.6 µM (active)
same,Potency,[17],14.8 µM (active)
same,Potency,[2],20.9 µM (active)
same,Potency,[4],20.9 µM (active)
same,Potency,[6],2.96 µM (active)
same,Potency,[18],18.7 µM (active)
same,Potency,[8],18.7 µM (active)
same,Potency,[10],20.9 µM (active)
same,Potency,[11],20.9 µM (active)
same,Potency,[14],23.5 µM (active)
same,Potency,[15],20.9 µM (active)
CN(C)CCCN1c2ccccc2CCc2ccc(Cl)cc21,Potency,[1],1.87 µM (active)
same,Potency,[2],1.66 µM (active)
same,Potency,[4],0.469 µM (active)
same,Potency,[6],0.743 µM (active)
same,Potency,[8],14.8 µM (active)
same,Potency,[19],16.6 µM (active)
same,Potency,[16],0.187 µM (active)
same,Potency,[10],0.418 µM (active)
same,Potency,[11],14.8 µM (active)
same,Potency,[12],14.8 µM (active)
same,Potency,[13],0.526 µM (active)
same,Potency,[14],0.372 µM (active)
same,Potency,[15],0.372 µM (active)
COc1nc(C)nc(Cl)c1NC1=NCCN1,Potency,[1],9.35 µM (active)
same,Potency,[2],inactive
same,Potency,[4],10.5 µM (active)
same,Potency,[6],26.4 µM (active)
same,Potency,[7],inactive
same,Potency,[8],inactive
same,Potency,[11],inactive
same,Potency,[13],20.9 µM (active)
CN1CCC(=C2c3ccccc3CC(=O)c3sccc32)CC1,Potency,[1],inactive
same,Potency,[17],inactive
same,Potency,[3],inactive
same,Potency,[4],4.18 µM (active)
same,Potency,[5],inactive
same,Potency,[6],16.6 µM (active)
same,Potency,[18],inactive
same,Potency,[8],inactive
same,Potency,[10],23.5 µM (active)
same,Potency,[11],23.5 µM (active)
same,viability,[12],102%
same,Potency,[14],5.9 µM (active)
same,Potency,[15],8.33 µM (active)
CN1CCN(CCCN2c3ccccc3Sc3ccc(Cl)cc32)CC1,Potency,[1],8.33 µM (active)
same,Potency,[17],6.62 µM (active)
same,Potency,[2],26.4 µM (active)
same,Potency,[4],29.6 µM (active)
same,Potency,[5],inactive
same,Potency,[6],9.35 µM (active)
same,Potency,[16],26.4 µM (active)
same,Potency,[10],26.4 µM (active)
same,Potency,[11],16.6 µM (active)
same,Potency,[13],18.7 µM (active)
same,Potency,[14],14.8 µM (active)
same,Potency,[15],14.8 µM (active)
NCCCCCC(=O)O,Potency,[1],inactive
same,Potency,[2],inactive
same,Potency,[3],inactive
same,Potency,[4],inactive
same,Potency,[5],inactive
same,Potency,[6],16.6 µM (active)
same,Potency,[18],inactive
same,Potency,[8],inactive
same,Potency,[11],inactive
same,Potency,[14],inactive
same,Potency,[15],inactive
CNCCCC12CCC(c3ccccc31)c1ccccc12,Potency,[1],13.2 µM (active)
same,Potency,[17],11.8 µM (active)
same,Potency,[2],20.9 µM (active)
same,Potency,[5],20.9 µM (active)
same,Potency,[6],16.6 µM (active)
same,Potency,[8],23.5 µM (active)
same,Potency,[19],16.6 µM (active)
same,Potency,[10],23.5 µM (active)
same,Potency,[11],23.5 µM (active)
same,Potency,[12],18.7 µM (active)
same,Potency,[13],16.6 µM (active)
same,Potency,[14],18.7 µM (active)
same,Potency,[15],26.4 µM (active)
Cc1cc(C(C)(C)C)cc(C)c1CC1=NCCN1,Potency,[1],inactive
same,Potency,[2],inactive
same,Potency,[3],inactive
same,Potency,[4],inactive
same,Potency,[7],inactive
same,Potency,[8],inactive
same,Potency,[9],inactive
same,Potency,[11],inactive
same,viability,[12],116%
same,Potency,[13],inactive
same,Potency,[15],inactive
O=C1N(c2ccccc2)c2ccccc2C1(Cc1ccncc1)Cc1ccncc1,Potency,[1],0.001 µM (active)
same,Potency,[2],37.2 µM (active)
same,Potency,[4],inactive
same,Potency,[5],inactive
same,Potency,[8],inactive
same,Potency,[9],inactive
same,Potency,[10],37.2 µM (active)
same,Potency,[11],inactive
same,viability,[12],122%
same,Potency,[13],inactive
same,Potency,[15],18.7 µM (active)
CS(=O)(=O)CCNCc1ccc(-c2ccc3ncnc(Nc4ccc(OCc5cccc(F)c5)c(Cl)c4)c3c2)o1,Potency,[1],1.48 µM (active)
same,Potency,[17],11.8 µM (active)
same,Potency,[2],16.6 µM (active)
same,Potency,[20],18.7 µM (active)
same,Potency,[3],26.4 µM (active)
same,Potency,[4],0.264 µM (active)
same,Potency,[6],0.166 µM (active)
same,Potency,[8],26.4 µM (active)
same,Potency,[19],9.35 µM (active)
same,Potency,[9],29.6 µM (active)
same,Potency,[10],0.0743 µM (active)
same,Potency,[11],6.62 µM (active)
same,Potency,[12],23.5 µM (active)
same,Potency,[13],5.9 µM (active)
same,Potency,[14],0.001 µM (active)
same,Potency,[15],0.0187 µM (active)
O=C(Nc1ccc([N+](=O)[O-])cc1Cl)c1cc(Cl)ccc1O,Potency,[1],0.59 µM (active)
same,Potency,[17],1.05 µM (active)
same,Potency,[2],1.87 µM (active)
same,Potency,[3],1.66 µM (active)
same,Potency,[4],1.05 µM (active)
same,Potency,[5],2.96 µM (active)
same,Potency,[6],1.18 µM (active)
same,Potency,[7],1.66 µM (active)
same,Potency,[8],2.09 µM (active)
same,Potency,[19],1.05 µM (active)
same,Potency,[9],1.66 µM (active)
same,Potency,[10],1.66 µM (active)
same,Potency,[11],0.833 µM (active)
same,Potency,[12],1.48 µM (active)
same,Potency,[14],1.32 µM (active)
same,Potency,[15],0.935 µM (active)
NCCS(=O)(=O)O,Potency,[1],inactive
same,Potency,[2],inactive
same,Potency,[4],inactive
same,Potency,[5],inactive
same,Potency,[6],inactive
same,Potency,[18],inactive
same,Potency,[8],inactive
same,Potency,[9],inactive
same,Potency,[11],inactive
same,viability,[12],109%
same,Potency,[13],inactive
same,Potency,[14],inactive
same,Potency,[15],inactive

# — PubChem BioAssay (NCATS)
